Experimental data from the supplement of paper PMC12494721.

What was measured:
Conditions in all cases: incubation time: 27 h, anaerobic, 37 °C;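 for the amine columns active = adjusted P below 0.05 in both replicates with a change the same way and a mean fold change under 0.8 or over 1.25; inactive = the rest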
[1] = tested on: Clostridium sporogenes DSM 1664; experiment: growth (OD595) fold change vs plate DMSO controls (fold change (ratio)); higher = more growth
Summary of the method: (§1)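 To obtain OD, 595 nm absorbance readings were blank-subtracted, corrected for compound background using 20 µM compound solutions in water, and multiplied by a calibration factor of 5. They came from 96-well mGAM cultures grown anaerobically for 27 h at 37 °C and shaken before reading. Growth is the fold change relative to the median of plate DMSO controls. Two biological replicates were averaged, and fold changes above 1.5 were set to NA.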

Escherichia coli IAI1 [2] = experiment: as above
Summary of the method: as §1

[3] = tested on: Klebsiella aerogenes DSM 30053; experiment: as above
Summary of the method: as §1

[4] = tested on: Ruminococcus gnavus DSM 108212; experiment: as above
Summary of the method: as §1

[5] = tested on: Klebsiella aerogenes DSM 30053; experiment: fold change of Histamine concentration vs plate DMSO controls (fold change (ratio)); higher = more amine produced, active = hit call of the paper (significant change in both replicates, either direction)
Summary of the method: (§2)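 In 80 µL wells, cultures of four gut bacterial strains in mGAM started at OD 0.1 before a 1:1 dilution and grew anaerobically at 37 °C for 27 h. Compounds were added to 20 µM final, except sweeteners at 50 µM final. After extraction of whole cultures with cold acetonitrile/methanol plus 0.1% formic acid and centrifugation, amines were measured by LC–triple-quadrupole MS in dynamic MRM mode against external calibration curves, with within-batch drift correction. Values give fold change over DMSO controls on the same plate, averaged across 2 biological replicates.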

[6] = tested on: Clostridium sporogenes DSM 1664; experiment: fold change of Tryptamine concentration vs plate DMSO controls (fold change (ratio)); higher = more amine produced, active = hit call of the paper (significant change in both replicates, either direction)
Summary of the method: as §2

[7] = tested on: Ruminococcus gnavus DSM 108212; experiment: as above
Summary of the method: as §2

Escherichia coli IAI1 [8] = experiment: fold change of Putrescine concentration vs plate DMSO controls (fold change (ratio)); higher = more amine produced, active = hit call of the paper (significant change in both replicates, either direction)
Summary of the method: as §2

[9] = tested on: Klebsiella aerogenes DSM 30053; experiment: as above
Summary of the method: as §2

Escherichia coli IAI1 [10] = experiment: fold change of Cadaverine concentration vs plate DMSO controls (fold change (ratio)); higher = more amine produced, active = hit call of the paper (significant change in both replicates, either direction)
Summary of the method: as §2

[11] = tested on: Klebsiella aerogenes DSM 30053; experiment: as above
Summary of the method: as §2

[12] = tested on: Ruminococcus gnavus DSM 108212; experiment: fold change of 2-Phenylethylamine concentration vs plate DMSO controls (fold change (ratio)); higher = more amine produced, active = hit call of the paper (significant change in both replicates, either direction)
Summary of the method: as §2

| SMILES | growth [1] | growth (Escherichia coli IAI1 [2]) | growth [3] | growth [4] | fold change of Histamine concentration [5] | fold change of Tryptamine concentration [6] | fold change of Tryptamine concentration [7] | fold change of Putrescine concentration (Escherichia coli IAI1 [8]) | fold change of Putrescine concentration [9] | fold change of Cadaverine concentration (Escherichia coli IAI1 [10]) | fold change of Cadaverine concentration [11] | fold change of 2-Phenylethylamine concentration [12] |
| --- | --- | --- | --- | --- | --- | --- | --- | --- | --- | --- | --- | --- |
| C=CCOC(Cn1ccnc1)c1ccc(Cl)cc1Cl (stereo unspecified) (20 µM) | 1.09 | 0.991 | 1.02 | 0.883 | 0.976 (inactive) | 1.08 (inactive) | 1 (inactive) | 0.942 (inactive) | 0.941 (inactive) | 0.909 (inactive) | 1.06 (inactive) | 1.07 (inactive) |
| COc1ccc(C[C@@H]2c3cc(OC)c(OC)cc3CC[N@+]2(C)CCC(=O)OCCCCCOC(=O)CC[N@@+]2(C)CCc3cc(OC)c(OC)cc3[C@H]2Cc2ccc(OC)c(OC)c2)cc1OC [Cisatracurium besylate] (20 µM) | 1.4 | 1.01 | 1.05 | 1.01 | 0.758 (inactive) | 1.05 (inactive) | 1.03 (inactive) | 0.918 (inactive) | 0.929 (inactive) | 0.944 (inactive) | 1.07 (inactive) | 1.01 (inactive) |
| Cc1ccc(C)c(OCCCC(C)(C)C(=O)O)c1 [Gemfibrozil] (20 µM) | 1.11 | 1.01 | 1.07 | 0.931 | 1.02 (inactive) | 1.01 (inactive) | 1.05 (inactive) | 0.995 (inactive) | 1.02 (inactive) | 0.968 (inactive) | 0.994 (inactive) | 1.03 (inactive) |
